Laboratory results: ChEMBL document CHEMBL3988442, “University of Dundee, Small-Polar-MMV Screening Library” (2021)
The whole screen tested about 48,000 compounds, of which about 13,000 (27%) showed an effect of 50% or more. This is one part of the list.

Test system: Wolbachia pipientis
Experiment: Anti-Wolbachia Cell-Based Screen
Type: functional
Design: scale not given: in the data most compounds retested in dose-response had high values
Details: 5 µM

SMILES | Percent Effect [%]
O=C(NCc1ccco1)[C@@]12CCO[C@@H]1CCN(c1ncccn1)C2.O=C(O)C(F)(F)F | -9.525
Cc1ccc(C(=O)N2CCC3(CC2)CC(NC(=O)C(C)C)CO3)cc1 (centres undefined) | -11.34
CN(C)C(=O)CN1CCC2(C1)CN(CC1CCOCC1)C2 | -9.984
O=C(C[S+]([O-])Cc1ccc(Cl)cc1Cl)N1CCc2sccc2C1 (centres undefined) | -26.03
CC(C)c1cc(NC2CCCN(C(=O)c3cccs3)C2)ncn1 (centres undefined) | -8.38
Cc1ccc(S(=O)(=O)NC[C@H]2OC[C@@H](NCc3cccnc3)[C@@H]2O)cc1 | -9.264
CN(C)c1ccc(NC(=O)NCc2ccc(Cl)s2)cn1 | 9.088
CC(C)CC(C#N)NC(=O)c1ccc(Oc2cccnc2)cc1 (centres undefined) | 0.407
CCCOc1cccc(NC(=O)NC2CCc3nc(C)nn3C2)c1 (centres undefined) | -22.59
c1ccc(C(CC2CN(Cc3ncc[nH]3)CCO2)c2ccccc2)cc1 (centres undefined) | 116.4
CCOCCn1nc(C)cc1C(=O)N1CC[C@@](O)(COC)C(C)(C)C1 | 0.9121
OCC1CCCN1c1cc(NCc2cccs2)ncn1 (centres undefined) | 94.03
Cc1ccc(NC2CCN(C(=O)c3ccncc3)CC2)nn1 | 119.5
CCOCC(=O)N1C[C@@H]2COC[C@H](c3nc(C)no3)[C@@H]2C1 | 1.076
COCCn1cnc2ccc(NC(=O)CCCn3cccn3)cc2c1=O | 181
CCc1nc2n(n1)CC(NCc1nc(-c3cccnc3)no1)CC2 (centres undefined) | -12.29
c1ccc2sc(N3CCCC(Cn4cncn4)C3)nc2c1 (centres undefined) | 2.326
CCCN1CC[C@@H]2[C@@H](CO[C@H]2CNC(=O)c2nccn2C)C1.O=C(O)C(F)(F)F | -3.77
COc1nc(N2CCN(C(C)=O)CC2)ncc1Br | -6.459
Cn1nc(CN2CCOCC2)c2c1CN(C(=O)c1ccc[nH]1)C2 | -8.763
CC(C)n1cnc2c1C(C(=O)N1CCOCC1)N(CC1CC1)CC2.O=C(O)C(F)(F)F (centres undefined) | -10.07
CO[C@H]1C[C@@H]2CN(C(=O)c3ccc(C)s3)C[C@@H]2C1 | 128.5
Cc1ccc(OCC(=O)NCC(F)(F)F)nc1 | -4.389
CC(c1cccnc1)N1CCN(CCCC#N)CC1 (centres undefined) | -7.077
CC(NC(=O)NCCNc1cnccn1)c1cccs1 (centres undefined) | 5.831
COCCNC(=O)Cn1c(-c2ccco2)cc2cccnc21 | 97.97
Cc1n[nH]c(C)c1CNC(=O)N(Cc1ccccc1)CC(C)(C)O | -20.3

SMILES | Percent Effect [%]
Cc1noc(-c2ccc(N(C)Cc3nccs3)nc2)n1 | -5.626
O=C(O)[C@@H]1CN(Cc2ccc(-c3cc[nH]n3)s2)C[C@H]1C1CC1 | 7.901
O=C(Nc1nc(-c2ccccc2)ns1)N1CCN(C(=O)C2CC2)CC1 | -11.4
Cc1cnc(CN(C)C2CCCN(c3cccnn3)C2)cn1 (centres undefined) | 107
Clc1cccc(-c2cccc(N3CCC(NC4CCOCC4)CC3)c2)c1 | 91.89
CCN1CC2(CC1=O)CN(C(C)=O)CCN(C(=O)c1ccco1)C2 (centres undefined) | 6.232
CS(=O)(=O)CCC(=O)N1CCC2(CCCN(C3CCOCC3)C2=O)C1 (centres undefined) | -5.583
O=C(O)C(F)(F)F.c1csc(CN2CCc3ncnc(C4CCOC4)c3CC2)n1 (centres undefined) | 8.568
Cl.NCCCNS(=O)(=O)Cc1ccc(Br)cc1 | -40.39
C[C@@H]1CN(C(=O)c2cc(Cn3cnc4ccccc43)on2)C[C@H](C)O1 | -0.2425
CC1CN(C(=O)CN(Cc2ccccc2)C2CC2)CCO1 (centres undefined) | 126.4
OCC1(O)CCN(Cc2ccc(-c3cc[nH]n3)s2)CC1 | -3.236
CC(=O)Nc1ncc(S(=O)(=O)N2CCN(C3CCCCC3)CC2)s1 | -4.636
Cc1nn(C)c2nc(N(CCOc3ccccc3)CC3CCCO3)sc12 (centres undefined) | -19.55
COCC(=O)N1CCC2(CC(=O)N(c3cccc(F)c3)C2)C1 (centres undefined) | -16.31
Cc1csc(C2CCCCN2C(=O)CN(C)C(C)C)n1 (centres undefined) | 91.31
O=C(c1cccnc1O)N(Cc1ccsc1)CC1CCCO1 (centres undefined) | -13.31
CCOC(=O)N1CCN(c2nc(NCCCO)c3ccccc3n2)CC1.Cl | 3.007
N#Cc1ccc(OC2CCN(C(=O)c3cncc(Br)c3)CC2)nc1 | 3.966
CNC(=O)N1CCOC(C)(c2cnn(C)c2)C1 (centres undefined) | -1.831
CC(C)N1CCC(CNC(=O)COc2ccc(F)cc2F)C1 (centres undefined) | 8.17
O=C(CSc1nncs1)N1CCN(Cc2ccc(Cl)cc2)CC1 | -10.59
NC(=O)C1Cn2ccnc2C2(CCN(C(=O)c3ccncc3)CC2)O1 (centres undefined) | 116.6
CN1CCC(Cc2cccc(-c3cc(F)ccc3C(=O)O)n2)CC1 | 135.9
COc1cccc(OCCNC(=O)CN2CCN(C)CC2C)c1 (centres undefined) | 0.3417
CN(C)C(=O)C1(C)CN(Cc2cn(C)c3ccc(F)cc23)CCO1 (centres undefined) | 142.1
Cn1cnnc1C1CCCN(C(=O)c2ccccc2Cl)C1 (centres undefined) | 1.344
